This is an account of results in ChEMBL document CHEMBL3433997, “St. Jude Leishmania screening dataset” (2016).

In general, inhibition refers to the relative decrease from the control value, in per cent. Lower therefore signals a weak effect.

Holding throughout (type): functional
The target of assay [1] is Solute carrier family 2, facilitated glucose transporter member 1 (Homo sapiens) (UniProt P11166). Briefly: ST_JUDE_LEISH: Cytotoxicity at 2uM final concentration against transgenic Leishmania Mexicana promastigotes LmGLUT1 that are glucose transport deficient and complemented with the human glucose transporter GLUT1. Activity is measured by DNA content using SYBR green in vitro.
Chain of Solute carrier family 2, facilitated glucose transporter member 1 (Homo sapiens) (P11166 whole entry): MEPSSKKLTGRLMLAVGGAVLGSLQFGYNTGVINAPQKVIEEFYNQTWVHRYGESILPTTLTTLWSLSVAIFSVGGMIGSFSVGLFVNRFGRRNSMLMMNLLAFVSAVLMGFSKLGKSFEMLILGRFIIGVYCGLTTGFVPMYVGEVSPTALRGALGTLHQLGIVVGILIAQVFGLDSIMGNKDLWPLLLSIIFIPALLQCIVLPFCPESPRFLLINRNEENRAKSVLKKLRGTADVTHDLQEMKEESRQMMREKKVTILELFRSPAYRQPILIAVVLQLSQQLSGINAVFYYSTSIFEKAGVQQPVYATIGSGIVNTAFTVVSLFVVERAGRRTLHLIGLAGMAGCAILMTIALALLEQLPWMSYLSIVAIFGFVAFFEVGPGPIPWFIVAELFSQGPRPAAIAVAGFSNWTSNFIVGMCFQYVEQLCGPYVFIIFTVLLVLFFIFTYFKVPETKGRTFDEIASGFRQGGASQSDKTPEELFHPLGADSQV

For assay [2], the target named is Hexose transporter 1 (Plasmodium falciparum) (UniProt O97467). Briefly: ST_JUDE_LEISH: Cytotoxicity at 2uM final concentration against transgenic Leishmania Mexicana promastigotes LmPfHT that are glucose transport deficient and complemented with the Plasmodium falciparum hexose transporter. Activity is measured by DNA content using SYBR green in vitro.
In assay [3] the target is Glucose transporter (Leishmania mexicana) (UniProt O61059). Briefly: ST_JUDE_LEISH: Cytotoxicity at 2uM final concentration against transgenic Leishmania Mexicana promastigotes LmGT2 that are glucose transport deficient and complemented with the L. Mexicana glucose transporter 2. Activity is measured by DNA content using SYBR green in vitro.

As for `O=C(/C=C/c1ccc(C(F)(F)F)cc1)NCCCCCN1CCN(C(=O)Nc2ccc(F)c(Cl)c2)CC1`, the inhibition in assay [1] was determined as 3.33%; in assay [2] it was 2.52%; in assay [3] it was 0.69%.
In the same order, the values of `O=C(/C=C/c1ccc(Cl)c(Cl)c1)NCCCCCN1CCC(NC(=S)Nc2ccc(Cl)cc2Cl)CC1` are 8.85%, 9.09% and 7.71%.
In the same order, the values of `Cc1nc(C)c(-c2ccc(C(=O)c3ccc(Cl)cc3)cc2)c(O)c1Br` are 1.02%, 1.24% and 0.57%.
As to `O=C(Nc1ccc(Cl)c(Cl)c1)N1CCC(CNCc2cccc([N+](=O)[O-])c2)CC1`, the inhibition came out at 3.92% in assay [1], 4.18% in assay [2] and 5.3% in assay [3].
In the same order, the values of `CCCCCCN1CCC(NCc2cccc3ccccc23)CC1` are 7.18%, 12.1% and 13.7%.
